Bioassay records from PubChem BioAssay.
tim10-1 inh = growth inhibitors of tim10-1 mutant yeast; S. cerevisiae tim10-1 ts strain growth, BacTiter-Glo, 24 h; inhibition, % at 20 µM; actives 2.2% (n = 330,000);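 active means inhibition of at least 40%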;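 further: mutant grown at 25 °C; 0% = DMSO wells with yeast and 100% = wells holding no yeast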
Mot1-301 SUMO = blocks SUMOylation pathway, rescuing yeast Mot1-301 growth. S. cerevisiae Mot1-301 growth rescue, ATP luminescence, 38.5C; percent above DMSO median, 100 means doubled. growth rescue, % at 18.8 µM. AID 2716. actives 1% (n = 320,000);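 active means every valid replicate shows activation above 250% relative to neutral control wells; inactive means the rest, any valid replicate at or below 250%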;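 further: OY570 slx delta 5 strain wells were the positive control but not used for scaling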
PfHsp90 yeast 2 = growth inhibition of yeast expressing Plasmodium Hsp90; S. cerevisiae expressing PfHsp90, BacTiter-Glo ATP, 48 h; yeast lacking PDR1 and PDR3 efflux regulators; actives 0.32% (n = 310,000); inhibition, % at 9.4 µM;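 active means every replicate shows inhibition above about 80%, whatever the replicate mean, limit read from the data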;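 further: 0% = DMSO neutral controls and 100% = 20 µM radicicol positive controls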
TIM10 inh = TIM10 yeast growth inhibition. actives 1.4% (n = 330,000). S. cerevisiae TIM10 strain growth, BacTiter-Glo luminescence, 24 h. inhibition, % at 10 µM;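 active means inhibition of 40% or more at the single tested concentration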;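 further: wild-type TIM10 isogenic control strain grown at permissive 25 °C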
tim23-1 inh = inhibits growth of tim23-1 mutant yeast | S. cerevisiae tim23-1 growth, BacTiter-Glo luminescence, 24 h | inhibition, % at 20 µM | actives 1.3% (n = 330,000);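 active means growth inhibition of the mutant yeast at or above 50%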;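 further: temperature-sensitive mutant grown at 25 °C; plate controls were DMSO-treated mutant yeast for no effect and medium wells lacking yeast for full effect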
tim23-1 confirm = tim23-1 yeast growth inhibition, confirmed | actives 83% (n = 4,400) | S. cerevisiae tim23-1 growth, BacTiter-Glo luminescence, 24 h | inhibition, % at 20 µM | shares compounds with tim23-1 inh;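 active means inhibition above about 39% in either of two replicate wells at 20 µM, limit read from the data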;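 further: temperature-sensitive tim23-1 mutant grown at 25 °C; 0% = DMSO wells with yeast and 100% = medium wells without yeast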
The depositor's hits bear a star; . = not tested or not shown. Hits are enriched below; roughly 4.4% of the tested compounds scored in any of these assays.

SMILES | tim10-1 inh | Mot1-301 SUMO | PfHsp90 yeast 2 | TIM10 inh | tim23-1 inh | tim23-1 confirm
CN(C)C(=O)c1c(NC(=O)c2ccco2)sc2c1CCCCC2 | 35 | 2 | 17 | 35 | 60* | 49*
CC(=NNC(=O)c1ccncc1)c1ccc2ccccc2c1O | . | . | -24 | . | . | .
CCOC(=O)C1=C(O)c2ccccc2C(=O)/C1=C\c1ccc(CC)cc1 | . | 52 | -3 | . | . | .
CCC(=O)Nc1cccc(C2=NN(c3ccccc3)C(c3ccc(OC)cc3)C2)c1 (stereo unspecified) | 8 | -7 | -42 | 13 | 51* | 30
CC(Cc1ccccc1)NC(=O)c1cc2ccccc2o1 (stereo unspecified) | -24 | 81 | -9 | 23 | 51* | 53*
Cc1cccc2cc3ccccc3nc12 | 10 | 55 | 0 | 15 | 19 | .
CN1OC[C@@H]2CN(Cc3cc(Cl)cc(Cl)c3)[C@H](c3cccc(-c4ccccc4)c3)C[C@@H]21 | . | . | -13 | . | . | .
O=C(Nc1ccc(Cl)cc1)c1cccc(NC2=NC3CS(=O)(=O)CC3S2)c1 (stereo unspecified) | -11 | 8 | 11 | -4 | 2 | .
Cc1cc2cc(CN(CC3CCCO3)C(=S)Nc3ccccc3)c(=O)[nH]c2cc1C (stereo unspecified) | 18 | -1 | -33 | 32 | 55* | 50*
O=C(COc1c(Br)cc(Br)c2cccnc12)N1CCc2ccccc2C1 | 36 | -9 | -27 | 12 | 51* | 51*
COc1ccc([C@H]2CC(=O)C=C(c3cccc(Cl)c3)C2)cc1 | 28 | -7 | -46 | 28 | 51* | 46*
O=C1OC(c2ccccc2)=NC12CC2c1ccc(Cl)cc1 (stereo unspecified) | -5 | 90 | -12 | 30 | 56* | -69
CC(C)n1cc(NC(=O)c2cc(-c3ccccc3)on2)cn1 | 21 | 15 | -5 | 26 | 55* | 54*
COC(=O)c1cc2ccccc2c(-c2c(O)ccc3ccccc23)c1O | -4 | 163 | -59 | 34 | 69* | -30
Cc1cnn(-c2nc(-c3ccccc3)cc(-c3ccccc3)n2)c1 | 39 | . | -49 | 36 | 52* | 56*
Cc1nc2scc(C)n2c(=O)c1S(=O)(=O)Nc1ccc(N2CCOCC2)cc1 | -2 | -14 | -20 | -3 | 71* | 47*
CCOc1ccccc1N1C(=O)c2ccc(C(=O)Nc3cccnc3)cc2C1=O | 6 | 91 | -13 | 13 | 50* | 21
c1ccc(-c2csc(N3CCOCC3)n2)cc1 | 19 | 17 | 11 | 16 | 11 | .
Cc1nn(C)c(Cl)c1CN1CCN(CC(C)C)C(CCO)C1 (stereo unspecified) | -12 | 1 | -6 | -21 | 4 | .
O=c1ccc(S(=O)(=O)N2CCCC2)cn1Cc1ccc(Cl)cc1Cl | 7 | 0 | 4 | 4 | 20 | .
O=C(Nc1cccc(-c2nnc(-c3ccccc3)o2)c1)c1ccc(Br)o1 | 21 | 23 | 9 | 23 | 73* | 63*
CC(OC(=O)Cn1[nH]c(=O)c2ccccc2c1=O)C(=O)Nc1ccc(F)cc1Cl (stereo unspecified) | 15 | -16 | . | 1 | -7 | .
O=C(CSc1ccccc1)N/N=C/c1ccccc1O | 25 | 13 | -19 | 19 | 52* | 55*
Cc1cccc(N2C(=O)c3ccc(Br)cc3C2=O)n1 | 5 | -27 | -14 | 12 | 56* | 45*
O=S(=O)(Nc1ccc(O)c2ccccc12)c1cccs1 | 12 | -15 | 2 | 29 | 57* | 44*
SMILES | tim10-1 inh | Mot1-301 SUMO | PfHsp90 yeast 2 | TIM10 inh | tim23-1 inh | tim23-1 confirm
CC1CC1C(=O)Nc1nc2ccc(Cl)cc2s1 (stereo unspecified) | 40 | 61 | -67 | 34 | 56* | 53*
COc1ccc(NC(=O)CSc2nc(O)cc(=O)n2-c2ccccc2)cc1 | 2 | 10 | -1 | 13 | 6 | .
CC1Oc2ccccc2N(CC(=O)c2ccccc2)C1=O (stereo unspecified) | 29 | -1 | . | 6 | 16 | .
O=C(c1ccc(NS(=O)(=O)/C=C/c2ccccc2)cc1)N1CCCCC1 | 4 | -15 | 18 | -5 | 7 | .
Cc1ccc(C(C[N+](=O)[O-])c2c(N)n(C)c(=O)n(C)c2=O)cc1 (stereo unspecified) | 36 | 249 | 108* | 24 | 54* | 64*
COc1ccc(C(C[N+](=O)[O-])c2c(-c3ccccc3)cc3ccccn23)cc1 (stereo unspecified) | 40 | 14 | . | 38 | 63* | 78*
COc1ccc(CCNC(=O)c2nnn(CC(=O)Nc3ccc(C)cc3C)c2N)cc1OC | -14 | 2 | -4 | 5 | 4 | .
CC1CCN(c2cc(C#N)c(C#N)cc2[N+](=O)[O-])CC1 | 14 | . | . | 3 | -12 | .
Cc1ccccc1NC(=O)c1ccc2c(c1)C(=O)N(CC(C)C)C2=O | 1 | -9 | 11 | -2 | 11 | .
Cc1ccc(S(=O)(=O)c2c(C)nn(C(C)(C)C)c2OC(=O)c2cccs2)cc1 | 30 | -12 | 2 | 24 | 51* | 39
Cc1nc2scc(C)n2c(=O)c1S(=O)(=O)Nc1ccc(N2CCN(C(=O)C(C)C)CC2)cc1 | -12 | -19 | 14 | 8 | 3 | .
CCOC(=O)CSC1=C(C#N)C(c2ccc(C)s2)CC(=O)N1 (stereo unspecified) | -2 | 1 | 18 | 22 | 58* | 46*
CCOc1cc(C)cc2oc(=O)cc(-c3ccccc3)c12 | 33 | -2 | -44 | -1 | 35 | .
COc1cc(CN(C2CC2)S(=O)(=O)c2ccccc2Br)cc(OC)c1 | 20 | . | 11 | -16 | 44 | .
Fc1cccc(CNc2ncnc3cc(Cl)ccc23)c1F | 18 | 34 | -5 | 13 | 60* | 12
Nc1nc(-c2ccc(-c3ccccc3)cc2)cs1 | 27 | -33 | -92 | 0 | 54* | 69*
Cc1ccccc1C(=O)Nc1ccc2nc3n(c(=O)c2c1)CCCC3 | 1 | 2 | 4 | 7 | 0 | .
Fc1cccc(NC(=S)NNc2ccccc2)c1 | 13 | 7 | 2 | 18 | 59* | -18
N#CCOC(=O)[C@H](Cc1ccccc1)N1C(=O)c2ccccc2C1=O | 15 | -18 | -8 | 21 | 19 | .
CC(C)=CCSc1nnc([C@@H](NC(=O)OC(C)(C)C)C(C)C)o1 | 20 | 11 | . | 17 | 27 | .
COC(=O)c1ccccc1S(=O)(=O)N1CCC(C(=O)OCc2ccc([N+](=O)[O-])cc2)CC1 | 15 | -4 | 0 | 3 | 29 | .
Cc1ccc(C2=Nc3ccccc3N(C(=O)c3ccccc3)C(C)C2)cc1 (stereo unspecified) | 39 | -9 | 24 | 33 | 52* | 41*
O=C(CN(Cc1ccccc1Cl)C(=O)CNS(=O)(=O)c1ccc(F)cc1)NCC1CCCO1 (stereo unspecified) | -9 | -6 | 9 | 13 | -1 | .
O=C(N/C(=C/c1cccc([N+](=O)[O-])c1)C(=O)N1CCOCC1)c1ccccc1Br | 11 | 116 | 9 | -1 | 1 | .
COc1cc(F)c(C2=CC(=O)C[C@H](c3ccc(Cl)cc3)C2)cc1F | 6 | 0 | 2 | -13 | 24 | .
Cc1ccc(C)c(NC(=S)N2CCC(NC(=O)C3CCCCC3)CC2)c1 | -18 | 12 | -7 | 6 | 0 | .
